Reference: PubChem BioAssay AID1259415 (National Center for Advancing Translational Sciences (NCATS), 2018)
In all, about 410,000 compounds went through this assay and about 18,000 (4.4%) were called active. Another 7% or so got no clear call; they are omitted. Many of the other results were omitted from the sample, so actives are more common in it than they were. Values without a mark were called inactive. No stated cut-off is given here; in the data, active means activity change below about -60%; inconclusive means no clear call, values can overlap the other calls; inactive means above about -39%.

experiment: qHTS Assay for inhibitors of the human cytomegalovirus (HCMV); conditions: HFF cells, HCMV-luciferase reporter, 72 h; at 57.5 µM; stronger effect = lower value
Procedure, shortened: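 After 16 h attachment at 37C, HFF cells received test compound and HCMV-luciferase (1 PFU/cell); reporter luminescence read 72 h later, data normalized against buffer-only and known inhibitor Salinomycin.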
On the % scale 0 is the no-effect control and ±100 the full control effect.

**Q.** Which activity change, negative = inhibition does the source give for `CCOC(=O)c1ccc(N2C(=O)c3n[nH]c(C)c3C2c2ccc(O)c(OC)c2)cc1` (stereo not given) here?
**A.** -24.9%

**Q.** With `CCOc1ccc(N(CC)C(=O)c2noc3c2COc2ccc(C)cc2-3)cc1` as the compound, how does the activity change, negative = inhibition read?
**A.** -7.27%

**Q.** With `CC(C)c1ccc(O)c(CN2CCN(c3ccccc3)CC2)c1` as the compound, how does the activity change, negative = inhibition read?
**A.** 12.7%

**Q.** For `Cc1c(-c2cccc(NC(=O)C(C)(C)C)c2)nc2ncccn12`, which activity change, negative = inhibition is on record?
**A.** -37.8%

**Q.** With `CCCCOCCCNC(=O)C[C@@H]1C[C@@]2(C(=O)OCC)CCCC=C2N(CCC2=CCCCC2)C1=O` as the compound, how does the activity change, negative = inhibition read?
**A.** 22.8%

**Q.** Which activity change, negative = inhibition does the source give for `COC(=O)[C@H]1[C@H](CO)[C@H]2Cn3c(cccc3=O)[C@H]2N1CC1CC1` here?
**A.** 3.17%

**Q.** For `CCOc1cccc(CC(=O)N2CCc3c([nH]c4ccccc34)C2c2ccc(OC)cc2)c1OCC` (stereo not given), which activity change, negative = inhibition is on record?
**A.** 31.4%

**Q.** With `c1ccc2c(C[n+]3csc4ccccc43)cccc2c1` as the compound, how does the activity change, negative = inhibition read?
**A.** 91.5%

**Q.** With `CCCn1c(N)c(C(=O)CSc2nnc(Cc3cccs3)n2C2CC2)c(=O)[nH]c1=O` as the compound, how does the activity change, negative = inhibition read?
**A.** -9.71%

**Q.** Which activity change, negative = inhibition does the source give for `CCOc1ccc(CCNC(=O)c2csc3c2CCCCC3)cc1` here?
**A.** -5.3%

**Q.** With `CCOc1ccccc1NC(=O)COc1ccc(S(=O)(=O)N2CCCC2)cc1` as the compound, how does the activity change, negative = inhibition read?
**A.** -21%

**Q.** For `Cc1ccccc1CSc1nc(-c2ccccc2)nc2c1Cc1c(CO)cnc(C)c1O2`, which activity change, negative = inhibition is on record?
**A.** 8.94%

**Q.** With `CC(C)OCCCn1c(SCC(=O)c2ccccc2)nc2c(sc3ccccc32)c1=O` as the compound, how does the activity change, negative = inhibition read?
**A.** -3.18%

**Q.** For `CCOC(=O)c1nnn(-c2nonc2-n2cccc2)c1CN1CCOCC1`, which activity change, negative = inhibition is on record?
**A.** -19.5%

**Q.** Which activity change, negative = inhibition does the source give for `CC(C)(C)c1ccc(S(=O)(=O)N2CCN(C(=O)c3cc(-c4ccc(Br)cc4)n[nH]3)CC2)cc1` here?
**A.** 0%

**Q.** With `O=C1CSc2ccc(S(=O)(=O)NCc3ccccc3)cc2N1` as the compound, how does the activity change, negative = inhibition read?
**A.** 0%

**Q.** For `Cc1ccc(C)n1-c1nnc(N2CCC(C(=O)NCc3ccccc3Cl)CC2)s1`, which activity change, negative = inhibition is on record?
**A.** -16.5%

**Q.** For `COc1cc(/C=C(\C#N)C(=O)Nc2ccc3ccccc3c2)c([N+](=O)[O-])cc1OC`, which activity change, negative = inhibition is on record?
**A.** 16.2%

**Q.** With `CCC1=Nc2cc(C(=O)NCC(C)c3ccccc3)ccc2Sc2ccc(C)cc21` (stereo not given) as the compound, how does the activity change, negative = inhibition read?
**A.** -7.44%

**Q.** Which activity change, negative = inhibition does the source give for `O=C(Nc1ccc(Cl)cc1)c1cccc(OC(=S)N2CCOCC2)c1` here?
**A.** -103% (active)

**Q.** Which activity change, negative = inhibition does the source give for `CCOC(=O)C1(C(F)(F)F)N=C(N(C)C)OC(N(C)C)=N1` here?
**A.** 9.94%

**Q.** Which activity change, negative = inhibition does the source give for `Cc1ccccc1-c1cc(C(=O)NCc2cccs2)n(CC2CC(c3cccnc3)=NO2)n1` (stereo not given) here?
**A.** -10.2%

**Q.** For `COc1ccccc1-c1noc(CSc2nnc(-c3ccccc3)n2-c2ccc(C)c(C)c2)n1`, which activity change, negative = inhibition is on record?
**A.** 4.88%

**Q.** Which activity change, negative = inhibition does the source give for `COc1cc(NC(=O)COC(=O)c2cc(S(=O)(=O)N3CCOCC3)ccc2F)cc(OC)c1` here?
**A.** -68.7% (active)

**Q.** For `Cc1nn(-c2ccc(N3CCCCC3)nn2)c(C)c1CCC(=O)NCc1ccc(F)cc1`, which activity change, negative = inhibition is on record?
**A.** -11.9%

**Q.** With `CCn1c(/C=C/c2ccc([N+](=O)[O-])o2)nc2ccccc2c1=O` as the compound, how does the activity change, negative = inhibition read?
**A.** -99.1% (active)

**Q.** Which activity change, negative = inhibition does the source give for `COc1cccc(CNC(=O)[C@@H]2CCCN2C(=O)[C@@H]2CCCN2C(=O)c2ccccc2)c1` here?
**A.** -2.63%

**Q.** For `CCOC(=O)N/N=C/c1cccnc1`, which activity change, negative = inhibition is on record?
**A.** -60.5% (active)

**Q.** Which activity change, negative = inhibition does the source give for `COc1cc(OC)c(NC(=O)N2CC3CCCN3c3ccccc32)cc1Cl` (stereo not given) here?
**A.** -10.2%

**Q.** Which activity change, negative = inhibition does the source give for `COc1ccc(-c2nc3c4ccccc4n(CC(=O)Nc4ccc(C(C)=O)cc4)c(=O)n3n2)cc1` here?
**A.** 29.2%

**Q.** For `COC(=O)C(C)C1Sc2ccccc2NC1=O` (stereo not given), which activity change, negative = inhibition is on record?
**A.** -14.8%

**Q.** Which activity change, negative = inhibition does the source give for `COc1ccc(C(=O)C[n+]2ccc(C)cc2)cc1` here?
**A.** 72%

**Q.** For `O=C(Nc1ccc(Br)cc1)c1ccc(Br)c(S(=O)(=O)NCc2ccccc2)c1`, which activity change, negative = inhibition is on record?
**A.** -106% (active)

**Q.** Which activity change, negative = inhibition does the source give for `COc1cc(C(=O)N2CCN(c3ccc(Nc4ccc(C)cc4)nn3)CC2)cc(OC)c1OC` here?
**A.** 36.3%

**Q.** With `COCn1c(C(O)c2ccccc2)cc2ccccc21` (stereo not given) as the compound, how does the activity change, negative = inhibition read?
**A.** 3.56%

**Q.** With `COC(=O)c1ccc(-c2nc3cc(NC(C)=O)ccc3o2)cc1` as the compound, how does the activity change, negative = inhibition read?
**A.** 13.5%

**Q.** For `c1ccc2c(CSCc3nc4ccccc4[nH]3)cccc2c1`, which activity change, negative = inhibition is on record?
**A.** -92.5% (active)

**Q.** With `COc1ccc(-c2cc(NC=O)c3ncc(-c4cccc(C(=O)N(C)C)c4)n3c2)c(OC)c1` as the compound, how does the activity change, negative = inhibition read?
**A.** 40.1%

**Q.** Which activity change, negative = inhibition does the source give for `Cc1ccc(-c2nnc(CN3CCN(C)CC3)o2)cc1` here?
**A.** 145%

**Q.** With `Cc1nn(-c2ccccc2)c(-n2cccc2)c1C(=O)O` as the compound, how does the activity change, negative = inhibition read?
**A.** -33.7%

**Q.** For `COc1ccc(S(=O)(=O)N2CCc3ccccc32)cc1C(=O)Nc1cc(S(C)(=O)=O)ccc1Cl`, which activity change, negative = inhibition is on record?
**A.** -62.7% (active)

**Q.** For `C=C(C)C1CC=C(C)/C(=N\NC(=O)CNc2ccccc2OC)C1` (stereo not given), which activity change, negative = inhibition is on record?
**A.** -21.5%

**Q.** Which activity change, negative = inhibition does the source give for `COc1ccc(CCNc2nc(-c3ccc(Cl)cc3)cc(C(F)(F)F)n2)cc1OC` here?
**A.** -19.1%

**Q.** For `NC(=O)C1CCN(C(=O)CC2C(=O)NCCN2Cc2cccc(Oc3ccccc3)c2)CC1` (stereo not given), which activity change, negative = inhibition is on record?
**A.** -38.9%

**Q.** With `Cc1nc(SCC(=O)NC2CCCC2)[nH]c(=O)c1C` as the compound, how does the activity change, negative = inhibition read?
**A.** -10.8%

**Q.** With `Cc1ccccc1OCCC(=O)Nc1c(C)n(C)n(-c2ccccc2)c1=O` as the compound, how does the activity change, negative = inhibition read?
**A.** -31.3%

**Q.** With `C/C(=N\NC(=O)COc1c(C)cccc1C)c1cccs1` as the compound, how does the activity change, negative = inhibition read?
**A.** -1.76%

**Q.** For `CCOCCC(=O)Nc1ccc2c(c1)c(=O)n(C)n2-c1ccc2ccccc2c1`, which activity change, negative = inhibition is on record?
**A.** -74.6% (active)

**Q.** For `CCc1ccccc1NC(=O)CSc1nc(C)c(C(=O)Nc2ccccc2)c(-c2ccc(Cl)cc2)c1C#N`, which activity change, negative = inhibition is on record?
**A.** -35.3%

**Q.** For `COc1ccc(NC(=O)CC2COc3ccccc3O2)c(OC)c1` (stereo not given), which activity change, negative = inhibition is on record?
**A.** 9.76%

**Q.** Which activity change, negative = inhibition does the source give for `O=C(CCCn1c(=O)c2cccn2c2cccnc21)NCc1ccc(F)cc1` here?
**A.** -18%

**Q.** Which activity change, negative = inhibition does the source give for `Cc1ccc2cc(CCNC(=O)c3c(-c4ccccc4Cl)noc3C)c(=O)[nH]c2c1` here?
**A.** -94.6% (active)

**Q.** Which activity change, negative = inhibition does the source give for `O=C(CSc1cccc2cccnc12)N/N=C/c1cccnc1` here?
**A.** -101% (active)

**Q.** For `CCCCN(C)CCCNC(=O)CN1N=C(c2ccc(OC)cc2)CCC1=O`, which activity change, negative = inhibition is on record?
**A.** -26.4%

**Q.** With `CCCN(CCC)c1c([N+](=O)[O-])c(=O)oc2ccccc12` as the compound, how does the activity change, negative = inhibition read?
**A.** -7.74%
